Compound activity deposited in PubChem by National Center for Advancing Translational Sciences (NCATS).
Sampled rows, rich in hits. Any-hit rate of the full collection: about 8.2%.
ELG1 repair inh: blocks ELG1-dependent DNA repair in HEK293T cells; HEK293T ELG1-luciferase reporter, luminescence, 16 h; DNA damage induced by 5-fluorouridine; Potency, µM (titrated, usually from 46.1 µM), usual class: inhibitors; 2.3% of 330,000 active; AID 504467; note: nearly all actives have a fitted effect of over 55% in size
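Cells (2,000 per well) received 5-fluorouridine plus test compound or DMSO and were incubated 16 hr at 37 °C, 5% CO2. Luciferase activity was read by luminescence 30 min after ONE-Glo addition; signal suppression marked inhibition of damage-induced ELG1 function.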
SW480 rerep: inducers of DNA re-replication in SW480 colon cancer cells; SW480 DNA re-replication, Hoechst DNA content imaging, 48 h; Potency, µM (highest dose often 46.1 µM), actives largely listed as activators; 1.8% of 340,000 active; note: nearly all actives have a fitted effect of over 55% in size
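Treated cells incubate 48 hr (37 C, 5% CO2), are stained 40 min with Hoechst, and nuclear fluorescence is enumerated; a rise in nuclei with high DNA signal marks re-replication.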
KB-3-1 cytotox: KB-3-1 parental cell cytotoxicity; 1.4% of 400,000 active; KB-3-1 viability, CellTiter-Glo ATP luminescence, 72 h; Potency, µM (doses to about 46.1 µM), hits mostly cytotoxic; AID 1347075; note: nearly all actives have a fitted effect of over 60% in size
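Cytotoxicity in the drug-sensitive parental line KB-3-1 was scored as loss of CellTiter-Glo luminescence following 72 h incubation with compound. Values come from curve fitting of normalized concentration-response data.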
MCF10A rerep: inducers of DNA re-replication in MCF 10A breast cells. AID 624296. 2.9% of 350,000 active. Potency, µM (series often up to 46.1 µM), actives largely listed as activators. MCF 10A DNA re-replication, Hoechst nuclear intensity, 48 h; note: nearly all actives have a fitted effect of over 50% in size
KB-V1 cytotox: KB-V1 MDR subline cytotoxicity; KB-V1 MDR cells viability, CellTiter-Glo, 72 h; Potency, µM (doses to about 46.1 µM), most hits filed as cytotoxic; 3.4% of 400,000 active; note: nearly all actives have a fitted effect of over 60% in size
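qHTS viability screen in drug-selected KB-V1 MDR cells: 72 h compound treatment at 37 degrees C, ATP luminescence end point.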
Of the large screens only hits and unclear results are named; the others gave an inactive call. Calls come from the whole dose curve; as a rule, active = well fitted curve in the direction sought with a large enough effect; inconclusive = small, poorly fitted or top-dose-only effect, or another doubt; inactive = no such curve, though single readings can be large; an effect the other way counts as inactive or inconclusive.

O=C(CCNS(=O)(=O)c1ccc(Br)cc1)NCCCSc1ccccc1	ELG1 repair inh inconclusive, KB-3-1 cytotox inconclusive, KB-V1 cytotox inconclusive
COc1ccc(NC(=O)c2sc3nc(C)nc(N4CCN(c5ccccn5)CC4)c3c2C)cc1Cl	ELG1 repair inh 3.3µM, MCF10A rerep inconclusive
COC(=O)CCc1c(C)c(C(=O)c2cc(OC)c(OC)c(OC)c2)c2ccccn12	ELG1 repair inh inconclusive, SW480 rerep 10.3µM, MCF10A rerep inconclusive
Cc1ccccc1Nc1nc(NCc2ccco2)c2ccccc2n1	ELG1 repair inh inconclusive, SW480 rerep inconclusive, KB-3-1 cytotox inconclusive, MCF10A rerep inconclusive, KB-V1 cytotox 12µM
CCC(Sc1nnc(-c2ccc(OC)c(OC)c2)c(-c2ccc(OC)c(OC)c2)n1)C(=O)NC1CCCC1 (stereo unspecified)	none (no result: ELG1 repair inh, SW480 rerep, MCF10A rerep)
COCCCNC(=O)c1cc(-c2cccnc2)nc2ccccc12	none
Cc1ccc(CNc2nc(C)nc3sc4c(c23)CCC4)cc1	ELG1 repair inh inconclusive, KB-V1 cytotox 8.2µM
Cc1cc(N/N=C/c2ccc(F)cc2)nc(NCc2ccccc2)n1	KB-3-1 cytotox inconclusive, MCF10A rerep inconclusive, KB-V1 cytotox inconclusive
C=C(NNC(C)=O)c1ccc(O)cc1	KB-3-1 cytotox inconclusive (no result: ELG1 repair inh, SW480 rerep, MCF10A rerep)
Cc1ccc(C)c(OCC(=O)Nc2ccc(S(=O)(=O)Nc3onc(C)c3C)cc2)c1C	none (no result: ELG1 repair inh, SW480 rerep, MCF10A rerep)
O=C(NCCc1ccc2c(c1)OCCO2)c1ccc(F)cc1	ELG1 repair inh inconclusive, KB-V1 cytotox 23µM (no result: SW480 rerep)
Cc1ccc2cc3c(NC(=O)C4CCCO4)nn(CC(C)C)c3nc2c1 (stereo unspecified)	ELG1 repair inh inconclusive, SW480 rerep inconclusive, MCF10A rerep inconclusive
COc1ccc(N2CC(O)=C(c3nc4ccccc4s3)C2=N)cc1	none
Cc1ccccc1OCC(=O)N(Cc1cccs1)C1CCS(=O)(=O)C1 (stereo unspecified)	none
O=C(Nc1ccc(NC(=O)c2ccc([N+](=O)[O-])o2)cc1Cl)c1ccco1	SW480 rerep 2.1µM, KB-3-1 cytotox 18µM, MCF10A rerep 9.2µM
COc1ccccc1C(=O)OCC(=O)Nc1ccc(N2CCCCC2)cc1	KB-3-1 cytotox inconclusive (no result: ELG1 repair inh, SW480 rerep, MCF10A rerep)
O=C(NCc1ccc(F)cc1)OC1CC2CC1[C@H]1CCCCN1C2=O (stereo partly specified)	none (no result: ELG1 repair inh, SW480 rerep, MCF10A rerep)
COc1ccc(N2CCN(C(=O)C3Cc4ccccc4N3C(C)=O)CC2)cc1 (stereo unspecified)	none (no result: ELG1 repair inh, SW480 rerep, MCF10A rerep)
CCOC(=O)N1CCN(C(=O)COC(=O)c2ccc(N(C)C)cc2)CC1	KB-V1 cytotox 21µM
CC/C(=N/NC(=O)c1ccccc1O)c1c(C)[nH]n(-c2ccccc2)c1=O	SW480 rerep 23µM, KB-3-1 cytotox inconclusive, MCF10A rerep inconclusive, KB-V1 cytotox inconclusive (no result: ELG1 repair inh)
CCC1=Nc2cc(C(=O)NCCc3ccccc3)ccc2Sc2ccc(Cl)cc21	KB-3-1 cytotox 10µM (no result: ELG1 repair inh, SW480 rerep, MCF10A rerep)
CNC(=S)N(Cc1ccco1)Cc1cc2cc(OC)ccc2[nH]c1=O	ELG1 repair inh inconclusive, KB-V1 cytotox inconclusive
Cc1ccc(-c2csc(N3CCC[C@@H]3C(=O)NCCn3c(-c4ccncc4)nc4ccccc43)n2)cc1	ELG1 repair inh 15µM, KB-3-1 cytotox inconclusive
CCCn1nnc(NC(=O)c2ccccc2Br)n1	ELG1 repair inh inconclusive, SW480 rerep 5.17µM, MCF10A rerep 18.4µM
Cc1cccn2c(=O)c3cc(C(=O)NCC4CCCO4)c(=N)n(C4CCCC4)c3nc12 (stereo unspecified)	SW480 rerep 18µM, MCF10A rerep inconclusive
CCOC(=O)Cc1c(C)nc2c(-c3ccc(Cl)cc3)c(C(F)(F)F)nn2c1C	none (no result: ELG1 repair inh, SW480 rerep, MCF10A rerep)
Cc1c(C(=O)NCCCN2CCOCC2)sc2nc(-c3ccc(F)cc3)cn12	none
CCOC(=O)c1cnc2c(OC)cccc2c1N1CCN(c2ccccn2)CC1	ELG1 repair inh inconclusive, MCF10A rerep inconclusive, KB-V1 cytotox 8.2µM
CCOc1ccccc1/C=C/c1nc2ccccc2[nH]c1=O	SW480 rerep 23.1µM, MCF10A rerep inconclusive
Cc1cccc(Oc2sc(C(=O)c3ccccc3)c(N)c2C#N)c1C	ELG1 repair inh inconclusive, MCF10A rerep inconclusive
CCCCN(CCCC)S(=O)(=O)c1ccc2oc(C(=O)NCc3ccccc3)c(C)c2c1	none (no result: ELG1 repair inh, SW480 rerep, MCF10A rerep)
CCC(NCc1cccnc1)c1ccc(OC)c(OC)c1 (stereo unspecified)	none (no result: ELG1 repair inh)
CCOC(=O)[C@@H]1[C@H]2COc3cc(OC)ccc3[C@@H]2N2C(=O)N(c3ccc(C(F)(F)F)cc3)C(=O)[C@@]12C	none
COc1ccc(C(=O)n2c(-c3ccco3)nc3ccccc32)cc1	ELG1 repair inh inconclusive, SW480 rerep 18.4µM, KB-3-1 cytotox inconclusive, MCF10A rerep 8.91µM, KB-V1 cytotox inconclusive
O=C(CSc1nnc(-c2ccc(O)cc2)n1Cc1ccco1)c1cccs1	none
CC1Cc2cc(/C=C3/SC(N4CCC(C(N)=O)CC4)=NC3=O)ccc2O1 (stereo unspecified)	ELG1 repair inh 26µM, SW480 rerep 13µM, KB-3-1 cytotox inconclusive
COc1ccc(CNC(=O)Cc2ccc(NC(=O)C3=C(C)OCCS3)cc2)cc1	ELG1 repair inh inconclusive, SW480 rerep inconclusive, KB-3-1 cytotox 1.03µM, MCF10A rerep 8.2µM, KB-V1 cytotox 14.6µM
Cc1ccc2c(/C=C/c3ccc(N(C)C)cc3)c(C)cnc2c1	KB-3-1 cytotox inconclusive (no result: ELG1 repair inh, SW480 rerep, MCF10A rerep)
Cc1cccc(Nc2nc(NCc3ccco3)c3ccccc3n2)c1	ELG1 repair inh inconclusive, SW480 rerep inconclusive, KB-3-1 cytotox inconclusive, MCF10A rerep inconclusive, KB-V1 cytotox 15µM
NC(=O)CSc1nnc(-c2ccc3c(c2)OCO3)o1	ELG1 repair inh inconclusive
NC(=O)C1CCN(c2ncnc3c2c(-c2ccccc2)cn3-c2ccccc2)CC1	ELG1 repair inh 16µM, KB-V1 cytotox inconclusive
COc1cc2sc3ccc(C#CC4(O)CCCCC4)cc3c(=O)c2cc1OC	SW480 rerep inconclusive, MCF10A rerep 9.2µM (no result: ELG1 repair inh)
COc1ccc(NC(=O)c2cc3ccccn3n2)cc1	ELG1 repair inh inconclusive, KB-V1 cytotox inconclusive
COc1ccccc1NC(=O)Nc1nc(CC(=O)N2CCN(c3ccc(F)cc3)CC2)cs1	ELG1 repair inh 16µM, MCF10A rerep inconclusive, KB-V1 cytotox inconclusive
CN1/C(=C/C=C(/C#N)C(N)=O)C(C)(C)c2ccccc21	SW480 rerep 6.31µM, KB-3-1 cytotox 2.59µM, MCF10A rerep 5.01µM, KB-V1 cytotox inconclusive
COCCOC(=O)c1c(C)nc(SCC(=O)Nc2ccc(C)cc2)c(C#N)c1-c1ccco1	ELG1 repair inh inconclusive, KB-V1 cytotox inconclusive
Cc1cc(C)n2nc(SCC(=O)NC3(C#N)CCCCC3)nc2n1	none (no result: ELG1 repair inh, SW480 rerep, MCF10A rerep)
Cc1ccc2c(CSc3nnc4ccccn34)cc(=O)oc2c1C	ELG1 repair inh inconclusive, KB-V1 cytotox 16µM
